Records with an inconclusive call do not appear. The source made the active and inactive calls. Rule for the calls, unless noted: active = hit-call score of the fitted dose curve at least 0.9, where 1 is the maximum; inactive = score below 0.9.
Experiments:
[1] = ATG_Ets_CIS: Attagene CIS-FACTORIAL HepG2 Assay for human Erythroblast Transformation Specific (ETS) (AID 2282941); conditions: HepG2 ETS cis-reporter transcription, actives raise or lower the signal
Method in brief: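 RT-PCR/capillary electrophoresis fluorescence read-out of reporter mRNA; HepG2 transient multi-reporter transfection; 24 h compound exposure; gain or loss of signal fitted bidirectionally relative to DMSO.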

[2] = target: Hepatocyte nuclear factor 3-beta (Homo sapiens) (UniProt Q9Y261); experiment: ATG_FoxA2_CIS: Attagene CIS-FACTORIAL HepG2 Assay for human Forkhead box A2 (FOXA2) (AID 2282942); conditions: HepG2 cis-reporter transcription factor activity, 24 h; actives raise or lower the signal
Sequence of Hepatocyte nuclear factor 3-beta (Homo sapiens) (Q9Y261 whole entry, looked up): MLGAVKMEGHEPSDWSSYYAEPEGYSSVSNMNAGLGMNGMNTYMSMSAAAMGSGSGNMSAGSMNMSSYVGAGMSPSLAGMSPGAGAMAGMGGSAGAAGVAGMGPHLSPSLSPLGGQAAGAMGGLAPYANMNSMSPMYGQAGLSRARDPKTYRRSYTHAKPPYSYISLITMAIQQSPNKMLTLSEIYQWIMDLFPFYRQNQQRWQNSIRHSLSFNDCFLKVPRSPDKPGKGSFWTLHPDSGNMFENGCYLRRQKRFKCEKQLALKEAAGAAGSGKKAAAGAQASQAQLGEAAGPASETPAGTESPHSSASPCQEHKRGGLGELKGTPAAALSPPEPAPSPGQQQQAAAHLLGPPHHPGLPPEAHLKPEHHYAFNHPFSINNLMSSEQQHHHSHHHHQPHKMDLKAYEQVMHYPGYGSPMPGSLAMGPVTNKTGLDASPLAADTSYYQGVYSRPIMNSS
Method in brief: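 Endogenous transcription factor activity was read in HepG2 cells carrying transiently transfected cis-promoter reporter units. After 24 h dosing, reporter mRNA was quantified by RT-PCR and capillary electrophoresis, and values fitted bidirectionally versus DMSO.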

[3] = ATG_GRE_CIS: Attagene CIS-FACTORIAL HepG2 Assay for human Glucocorticoid Response Elements (GRE) (AID 2282947); conditions: HepG2 GRE cis-reporter, Attagene multiplex mRNA; actives raise or lower the signal
Method in brief: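 Fluorescence intensity of reporter-specific cDNA fragments, separated by capillary electrophoresis, provides the signal. Constructs carry cis-regulating promoters in transiently transfected HepG2 liver cells; 24 h incubation; fitting is bidirectional against DMSO.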

[4] = ATG_ISRE_CIS: Attagene CIS-FACTORIAL HepG2 Assay for human Interferon Regulatory Factor 1 (IRF1) binding to an Interferon-Stimulated Response Element (ISRE) (AID 2282948); conditions: HepG2 ISRE cis-reporter (Attagene), mRNA transcription readout; actives raise or lower the signal
Method in brief: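 Read-out: fluorescent RT-PCR products resolved by capillary electrophoresis, reporting endogenous transcription factor activity via ISRE-driven reporter mRNA in transfected HepG2 cells dosed for 24 h; gain or loss fitted relative to DMSO.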

[5] = target: Hepatocyte nuclear factor 6 (Homo sapiens) (UniProt Q9UBC0); experiment: ATG_HNF6_CIS: Attagene CIS-FACTORIAL HepG2 Assay for human Hepatocyte Nuclear Factor 6 (HNF6) (AID 2282952); conditions: HepG2 Attagene cis-factorial HNF6 reporter transcription; actives raise or lower the signal
Sequence of Hepatocyte nuclear factor 6 (Homo sapiens) (Q9UBC0 whole entry, looked up, the tested form may be a part): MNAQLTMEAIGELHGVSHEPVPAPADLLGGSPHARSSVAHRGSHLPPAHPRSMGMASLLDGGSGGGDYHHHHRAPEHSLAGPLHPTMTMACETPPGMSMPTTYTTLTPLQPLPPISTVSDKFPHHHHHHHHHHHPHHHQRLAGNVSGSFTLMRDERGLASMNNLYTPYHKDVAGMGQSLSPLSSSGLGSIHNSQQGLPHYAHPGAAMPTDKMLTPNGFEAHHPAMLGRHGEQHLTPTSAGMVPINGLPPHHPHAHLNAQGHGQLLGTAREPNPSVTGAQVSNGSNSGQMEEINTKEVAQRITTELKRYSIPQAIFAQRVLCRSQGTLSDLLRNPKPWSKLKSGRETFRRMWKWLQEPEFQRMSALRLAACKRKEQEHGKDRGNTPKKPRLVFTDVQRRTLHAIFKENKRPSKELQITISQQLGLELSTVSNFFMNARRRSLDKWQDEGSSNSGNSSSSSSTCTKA
Method in brief: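 Using cis-element reporters in HepG2 liver cells, the assay tracks endogenous factor-driven transcription 24 h post-dosing. Signal comes from 6-FAM-labelled, HpaI-digested RT-PCR fragments, with gain or loss scored against DMSO.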

[6] = target: Heat shock factor protein 1 (Homo sapiens) (UniProt Q00613); experiment: ATG_HSE_CIS: Attagene CIS-FACTORIAL HepG2 Assay for human Heat Shock Transcription Factor 1 (HSE) (AID 2282953); conditions: HepG2 HSE cis-reporter, Attagene RNA transcription; actives raise or lower the signal
Sequence of Heat shock factor protein 1 (Homo sapiens) (Q00613 whole entry, looked up, the tested form may be a part): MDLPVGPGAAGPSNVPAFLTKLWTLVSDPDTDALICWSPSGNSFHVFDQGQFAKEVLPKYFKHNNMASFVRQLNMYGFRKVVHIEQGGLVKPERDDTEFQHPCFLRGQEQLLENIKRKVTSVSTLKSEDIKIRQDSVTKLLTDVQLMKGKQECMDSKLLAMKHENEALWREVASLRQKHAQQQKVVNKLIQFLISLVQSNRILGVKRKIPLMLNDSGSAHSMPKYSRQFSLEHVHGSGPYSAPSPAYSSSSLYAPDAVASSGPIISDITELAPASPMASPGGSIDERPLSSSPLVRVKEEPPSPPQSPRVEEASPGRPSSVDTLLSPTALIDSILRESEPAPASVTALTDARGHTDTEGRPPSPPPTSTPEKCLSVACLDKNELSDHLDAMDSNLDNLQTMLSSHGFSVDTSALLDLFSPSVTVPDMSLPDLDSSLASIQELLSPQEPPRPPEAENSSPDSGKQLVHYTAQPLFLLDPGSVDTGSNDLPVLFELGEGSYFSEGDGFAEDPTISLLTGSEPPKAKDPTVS
Method in brief: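 Endogenous transcription factor activity captured via cis-promoter reporter units transfected into HepG2; treatment lasted 24 h. Fluorescence intensity of reporter fragments analysed with bidirectional curve fitting, DMSO baseline.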

[7] = target: Nuclear respiratory factor 1 (Homo sapiens) (UniProt Q16656); experiment: ATG_NRF1_CIS: Attagene CIS-FACTORIAL HepG2 Assay for human Nuclear Respiratory Factor 1 (NRF1) Orphan Gene (AID 2282987); conditions: HepG2 NRF1 cis-element reporter, Attagene multiplex; actives raise or lower the signal
Sequence of Nuclear respiratory factor 1 (Homo sapiens) (Q16656 whole entry, looked up, the tested form may be a part): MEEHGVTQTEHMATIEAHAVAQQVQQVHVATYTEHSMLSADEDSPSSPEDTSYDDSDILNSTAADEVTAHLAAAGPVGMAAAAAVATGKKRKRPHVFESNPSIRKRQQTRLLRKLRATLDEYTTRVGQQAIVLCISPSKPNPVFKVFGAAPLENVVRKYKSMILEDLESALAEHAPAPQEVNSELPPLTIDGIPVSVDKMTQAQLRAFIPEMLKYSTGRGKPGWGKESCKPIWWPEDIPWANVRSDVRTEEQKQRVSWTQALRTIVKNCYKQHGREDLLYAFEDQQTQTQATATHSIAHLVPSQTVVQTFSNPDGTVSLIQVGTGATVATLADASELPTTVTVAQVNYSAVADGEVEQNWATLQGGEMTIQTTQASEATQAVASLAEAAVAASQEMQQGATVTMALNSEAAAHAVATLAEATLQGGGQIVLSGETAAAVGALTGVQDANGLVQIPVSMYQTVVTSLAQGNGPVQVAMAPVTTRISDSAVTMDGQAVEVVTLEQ
Method in brief: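 Fluorescence intensity of labelled reporter cDNA fragments, resolved by capillary electrophoresis, served as readout for NRF1 cis-element activity. Transiently transfected HepG2 cells were dosed for 24 hours; activity in either direction was fitted against DMSO negative control.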

[8] = target: Cellular tumor antigen p53 (Homo sapiens) (UniProt P04637); experiment: ATG_p53_CIS: Attagene CIS-FACTORIAL HepG2 Assay for human p53 Transcription Factor (AID 2282994); conditions: HepG2 p53 cis-element reporter, Attagene mRNA; actives raise or lower the signal
Sequence of Cellular tumor antigen p53 (Homo sapiens) (P04637 whole entry, looked up): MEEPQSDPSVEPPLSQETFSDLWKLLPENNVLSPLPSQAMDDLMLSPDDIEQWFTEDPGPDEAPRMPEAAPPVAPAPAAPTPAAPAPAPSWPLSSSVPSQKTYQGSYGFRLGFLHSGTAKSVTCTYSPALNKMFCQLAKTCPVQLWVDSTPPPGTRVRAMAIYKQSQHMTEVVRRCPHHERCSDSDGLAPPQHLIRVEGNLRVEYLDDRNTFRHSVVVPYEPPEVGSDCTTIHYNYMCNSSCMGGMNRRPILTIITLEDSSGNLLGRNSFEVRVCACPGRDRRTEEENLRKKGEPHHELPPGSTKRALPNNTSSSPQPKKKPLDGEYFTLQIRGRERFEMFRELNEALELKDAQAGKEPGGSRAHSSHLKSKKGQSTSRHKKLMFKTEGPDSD
Method in brief: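 Read-out: reporter mRNA by RT-PCR plus capillary electrophoresis with fluorescence detection. Human HepG2 liver cells carried transfected multi-reporter cis-element constructs, dosed 24 h. Gain or loss of signal fitted bidirectionally against DMSO control.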

[9] = TOX21_p53_BLA_p2_viability: Viability Assessment in the Tox21 HCT-116 p53 Agonism Beta-lactamase Assay, Phase 2 (AID 2283591; active = hit-call score of the fitted dose curve at least 0.9, where 1 is the maximum;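 note: compound exposure lasted 16 h at 37 °C; actives lower the ATP signal meaning cytotoxicity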)
Method in brief: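 HCT116 p53-bla cells, 4000/well, dosed after 5 h plating (217-fold dilution of DMSO stocks) and incubated 16 h at 37C. Viability taken as cellular ATP by CellTiter-Glo luminescence after 30 min RT; signal loss marks cytotoxicity.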

[10] = target: Cellular tumor antigen p53 (Homo sapiens) (UniProt P04637); experiment: TOX21_p53_BLA_p2_ratio: Tox21 HCT-116 p53 Agonism Beta-lactamase Assay, Ratio, Phase 2 (AID 2283592; active = hit-call score of the fitted dose curve at least 0.9, where 1 is the maximum)
Method in brief: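 Plated HCT116 p53-bla cells (4000/well) received compound after 5 h, then 16 h at 37C/5% CO2. CCF4-AM added, 2 h RT. Ratio of 460 to 530 nm emission taken as the p53 reporter signal.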

[11] = TOX21_p53_BLA_p3_viability: Viability Assessment in the Tox21 HCT-116 p53 Agonism Beta-lactamase Assay, Phase 3 (AID 2283593; active = hit-call score of the fitted dose curve at least 0.9, where 1 is the maximum;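 note: cells exposed to compound for 16 h before reading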)
Method in brief: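 HCT116 cells, 4000/well, dosed 5 h after plating by pin transfer (217-fold dilution from DMSO stock) and incubated 16 h at 37C, 5% CO2. Viability read as ATP luminescence with CellTiter-Glo after 30 min at room temperature.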

[12] = target: Cellular tumor antigen p53 (Homo sapiens) (UniProt P04637); experiment: TOX21_p53_BLA_p3_ratio: Tox21 HCT-116 p53 Agonism Beta-lactamase Assay, Ratio, Phase 3 (AID 2283596; active = hit-call score of the fitted dose curve at least 0.9, where 1 is the maximum)
Method in brief: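 Cells were seeded at 4000/well, rested 5 h at 37C, then dosed with DMSO compound solutions (217-fold dilution) for 16 h. CCF4-AM substrate was loaded for 2 h at room temperature, and the 460/530 nm emission ratio was fitted for gain of signal versus DMSO.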

[13] = TOX21_p53_BLA_p4_viability: Viability Assessment in the Tox21 HCT-116 p53 Agonism Beta-lactamase Assay, Phase 4 (AID 2283597; active = hit-call score of the fitted dose curve at least 0.9, where 1 is the maximum;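 note: hits lower the luminescence signal meaning cytotoxicity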)
Method in brief: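 Readout: ATP luminescence (CellTiter-Glo), measured 30 min after reagent addition at RT. The reagent followed a 2 h CCF4-AM incubation, and the cells had been exposed to compound for 16 h at 37C.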

[14] = target: Cellular tumor antigen p53 (Homo sapiens) (UniProt P04637); experiment: TOX21_p53_BLA_p5_ratio: Tox21 HCT-116 p53 Agonism Beta-lactamase Assay, Ratio, Phase 5 (AID 2283599; active = hit-call score of the fitted dose curve at least 0.9, where 1 is the maximum)
Method in brief: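 HCT-116 p53-bla cells (4000/well) plated 5 h, dosed with compound (217-fold DMSO dilution) for 16 h at 37 C; CCF4-AM substrate 2 h at room temperature. Activity is the 460/530 nm emission ratio (405 nm excitation), fitted in gain-of-signal direction versus DMSO.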

[15] = TOX21_p53_BLA_p5_viability: Viability Assessment in the Tox21 HCT-116 p53 Agonism Beta-lactamase Assay, Phase 5 (AID 2283600; active = hit-call score of the fitted dose curve at least 0.9, where 1 is the maximum)
Method in brief: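 Workflow: seed 4000 cells per well, wait 5 h, add compounds (DMSO, 217-fold dilution), incubate 16 h, load CCF4-AM 2 h, add CellTiter-Glo, read luminescence after 30 min.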

[16] = ATG_PXRE_CIS: Attagene CIS-FACTORIAL HepG2 Assay for human Pregnane X Receptor Element (PXRE) (AID 2282957); conditions: HepG2 Attagene CIS-FACTORIAL PXRE reporter, mRNA; actives raise or lower the signal
Method in brief: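 Using HepG2 transfected with multiple reporter transcription units, endogenous factor-driven transcription was scored as reporter mRNA after 24 h exposure.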

[17] = target: Transcription factor Sp1 (Homo sapiens) (UniProt P08047); experiment: ATG_Sp1_CIS: Attagene CIS-FACTORIAL HepG2 Assay for human Specificity Protein 1 (Sp1) (AID 2282961); conditions: HepG2 Sp1 cis-reporter transcription, actives raise or lower the signal
Sequence of Transcription factor Sp1 (Homo sapiens) (P08047 whole entry, looked up): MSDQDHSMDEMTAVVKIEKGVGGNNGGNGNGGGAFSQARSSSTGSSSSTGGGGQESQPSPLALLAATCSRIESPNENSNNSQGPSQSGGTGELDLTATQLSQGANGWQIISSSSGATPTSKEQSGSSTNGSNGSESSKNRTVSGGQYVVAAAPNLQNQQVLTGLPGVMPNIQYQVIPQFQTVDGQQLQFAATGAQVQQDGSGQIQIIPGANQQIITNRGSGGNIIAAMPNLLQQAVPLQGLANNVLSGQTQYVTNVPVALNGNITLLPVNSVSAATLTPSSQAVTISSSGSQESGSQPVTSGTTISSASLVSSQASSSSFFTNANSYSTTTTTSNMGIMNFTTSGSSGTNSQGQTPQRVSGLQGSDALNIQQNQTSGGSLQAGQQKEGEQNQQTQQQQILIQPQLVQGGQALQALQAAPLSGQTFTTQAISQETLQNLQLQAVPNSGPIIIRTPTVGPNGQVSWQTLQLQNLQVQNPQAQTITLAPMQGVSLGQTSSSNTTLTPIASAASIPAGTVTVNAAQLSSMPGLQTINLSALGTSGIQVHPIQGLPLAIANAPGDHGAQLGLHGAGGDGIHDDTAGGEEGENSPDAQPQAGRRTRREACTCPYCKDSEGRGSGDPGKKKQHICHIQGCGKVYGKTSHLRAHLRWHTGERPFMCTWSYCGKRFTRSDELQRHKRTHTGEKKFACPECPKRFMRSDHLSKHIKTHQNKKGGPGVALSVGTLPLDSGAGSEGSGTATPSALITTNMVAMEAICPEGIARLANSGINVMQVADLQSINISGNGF
Method in brief: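 Endogenous Sp1 activity was gauged in human liver HepG2 cells bearing transfected reporter units under a cis-regulating promoter. After 24 h dosing, reporter mRNA was quantified by RT-PCR with capillary electrophoresis, and activity fitted bidirectionally versus DMSO.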

[18] = target: Cellular tumor antigen p53 (Homo sapiens) (UniProt P04637); experiment: TOX21_p53_BLA_p4_ratio: Tox21 HCT-116 p53 Agonism Beta-lactamase Assay, Ratio, Phase 4 (AID 2283601; active = hit-call score of the fitted dose curve at least 0.9, where 1 is the maximum)
Method in brief: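 HCT-116 p53 beta-lactamase reporter cells (4000/well) preincubated 5 h, then compound (217-fold dilution of DMSO stock) for 16 h at 37C. CCF4-AM substrate added 2 h at room temperature; 460/530 nm emission ratio fitted upward versus DMSO.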

[19] = ATG_M_61_CIS: Attagene CIS-FACTORIAL HepG2 Assay for M61 Transcription Factor (Internal Marker) (AID 2282937); conditions: HepG2 Attagene CIS-FACTORIAL M61 internal marker reporter; actives raise or lower the signal
Method in brief: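 Cells were transfected with reporter units under cis-regulatory promoters, treated with chemicals for 24 h, then lysed for RNA. Reporter transcripts were quantified by RT-PCR and capillary electrophoresis, and activity was fitted bidirectionally against DMSO.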

[20] = ATG_SREBP_CIS: Attagene CIS-FACTORIAL HepG2 Assay for human Sterol Regulatory Element Binding (SREBP) (AID 2282962); conditions: HepG2 Attagene cis-factorial SREBP reporter, mRNA; actives raise or lower the signal
Method in brief: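 Readout: fluorescent reporter-transcript peaks resolved by capillary electrophoresis after RT-PCR. Cells were human HepG2 carrying transfected cis-promoter reporter constructs, dosed for 24 h. Gain or loss of signal was fitted against DMSO controls.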

Measured: AC50

CC/C=C\CCCCCO
not listed: [16] | [17] | [18] | [19] | [20]
inactive: all other assays above

COC(=O)/C=C\C(=O)OC
active: [1] 100 µM | [3] 128 µM | [4] 45.8 µM | [5] 128 µM | [16] 6.26 µM
not listed: [9] | [12] | [13] | [19] | [20]
inactive: all other assays above

CN(C)Cc1cc(C(C)(C)C)c(O)c(C(C)(C)C)c1
active: [16] 3.41 µM | [20] 43.1 µM
not listed: [1] | [4] | [10] | [14] | [18]
inactive: all other assays above

CC(C)(Oc1ccc(Cl)cc1)C(=O)O
not listed: [13] | [19]
inactive: all other assays above

NC(=O)c1ccc([N+](=O)[O-])cc1Cl
not listed: [4] | [11] | [13]
inactive: all other assays above

O=C(c1ccccc1)c1ccccc1O
active: [4] 161 µM | [5] 148 µM | [16] 26.7 µM
inactive: [19] | [1] | [2] | [3] | [6] | [17] | [20] | [7]

Brc1ccc(Oc2ccc(Br)cc2)cc1
active: [16] 27.3 µM
not listed: [4]
inactive: all other assays above

OCCc1ccccn1
not listed: [4] | [11] | [13] | [14] | [15] | [19]
inactive: all other assays above

Clc1ccc(Sc2cc(Cl)c(Cl)cc2Cl)cc1
active: [16] 5.97 µM
not listed: [1] | [6] | [9] | [14] | [17] | [19] | [20]
inactive: all other assays above

c1cc[c]([Bi]([c]2ccccc2)[c]2ccccc2)cc1
inactive: [19] | [2] | [3] | [4] | [5] | [6] | [17] | [20] | [7]

CCOC(=O)CC(=O)OCC
not listed: [4] | [13] | [14]
inactive: all other assays above

CCCC(=O)OC
not listed: [9] | [13] | [15] | [18] | [20]
inactive: all other assays above

CCCN[C@H]1CCc2nc(N)sc2C1
not listed: [3] | [20]
inactive: all other assays above

O=C(CC(C(=O)OC1CCCCC1)S(=O)(=O)O)OC1CCCCC1 (stereo not drawn)
not listed: [13] | [16]
inactive: all other assays above

Sc1nc2ccccc2s1
active: [9] 0.000211 µM | [11] 0.000124 µM | [13] 0.00175 µM | [15] 0.000128 µM
not listed: [4] | [16] | [19]
inactive: all other assays above

CCC(C)C1N=C(C)C(C)S1 (stereo not drawn)
active: [16] 3.25 µM
not listed: [10] | [11] | [15]
inactive: all other assays above

— PubChem BioAssay (EPA / NIEHS)
